Shown are actives, neighbours in structure and some others; about 7.6% of the full set was active somewhere.
KB-3-1 tox – KB-3-1 parental cell cytotoxicity; KB-3-1 viability, CellTiter-Glo ATP luminescence, 72 h; Potency, µM (doses to about 46.1 µM), actives largely listed as cytotoxic; 400,000 tested, 1.4% active; further: nearly all actives have a fitted effect of over 60% in size
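Parental KB-3-1 adenocarcinoma cells in phenol-red-free DMEM with 10% FBS were pin-treated with compounds at several concentrations, incubated 72 h at 37 °C, and viability read by CellTiter-Glo luminescence; concentration-effect curves were fitted after normalization.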
MCF10A rereplic – induces DNA re-replication in MCF 10a normal breast cells. Potency, µM (titrated, usually from 46.1 µM), actives largely listed as activators. 350,000 tested, 2.9% active. MCF 10A DNA re-replication, Hoechst nuclear intensity, 48 h. AID 624296; further: nearly all actives have a fitted effect of over 50% in size
KCNH2 3.1 inh – KCNH2 3.1 (human) potassium channel inhibition | U2OS KCNH2 3.1, thallium flux FluxOr; active compounds read low | activity change, % (tested at about 1.8 µM) | 340,000 tested, 0.95% active | AID 720553;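 active means maximum activity change below -70%; inconclusive means maximum activity change from -70% to -50%; inactive means maximum activity change above -50%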;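 further: thallium influx rate constant from kinetic fluorescence after stimulation buffer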
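We transduce U2OS cells with the mutant 3.1 virus, culture them overnight, load FluxOr with Red40 quencher for 45 min, then add stimulation buffer and read kinetically for 2 min to derive a normalized rate constant.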
KCNH2 WT inh – KCNH2 (human, wildtype) channel inhibition; activity change, % at 1.84 µM; Q12809; 340,000 tested, 0.37% active; AID 720551; U2OS, BacMam KCNH2, thallium flux FluxOr; active compounds read low;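 active means maximum activity change below -70%; inconclusive means maximum activity change between -70% and -50%; inactive means maximum activity change above -50%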
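U2OS cells transduced with wild-type KCNH2 virus are loaded with FluxOr dye for 45 min, and thallium flux is measured in kinetic reads before and after stimulation buffer. Rate constants are normalized to DMSO controls.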
SW480 rereplic – inducers of DNA re-replication in SW480 colon cancer cells; SW480 DNA re-replication, Hoechst DNA content imaging, 48 h; 340,000 tested, 1.8% active; Potency, µM (doses to about 46.1 µM), hits mostly activators; further: nearly all actives have a fitted effect of over 55% in size
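250 cells/well; 23 nL cpd via pin tool; 48 hr, 37 C, 5% CO2; Hoechst 40 min; imager read of total nuclear intensity, ex 405/em 500-530 nm.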
KB-V1 cytotox – KB-V1 MDR subline cytotoxicity; KB-V1 MDR cells viability, CellTiter-Glo, 72 h; Potency, µM (doses to about 46.1 µM), hits mostly cytotoxic; 400,000 tested, 3.4% active; AID 1347076; further: nearly all actives have a fitted effect of over 60% in size
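Cytotoxicity toward P-gp-expressing KB-V1 cells was determined as loss of CellTiter-Glo luminescence after 72 h at 37 degrees C. Compounds were tested in quantitative HTS format across a concentration range, with curves fitted to normalized data.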
Numbers stand for hits; – = inactive; ? = inconclusive; · = not tested or not shown; ! = not active in a repeat; [ ] = remark or other dose. Unless noted, the call rests on the fitted dose curve; in most records, active means well fitted curve in the direction sought with a large enough effect; inconclusive means small, poorly fitted or top-dose-only effect, or another doubt; inactive means no such curve, though single readings can be large; an effect the other way counts as inactive or inconclusive.

SMILES	KB-3-1 tox	MCF10A rereplic	KCNH2 3.1 inh	KCNH2 WT inh	SW480 rereplic	KB-V1 cytotox
CCCC(=O)Nc1cccc2c1CCCC2	–	–	–	–	–	–
Cc1cccc(C)c1-n1nnnc1C1c2ccccc2C(=O)N1CCc1ccccc1F (centres undefined)	–	·	·	·	·	–
COc1ccc(CNC(=O)CN2c3ccccc3S(=O)(=O)c3ccccc32)cc1	–	–	–	–	?	?
O=C1c2ccccc2-c2nnc(-c3ccccc3)cc21	?	–	–	–	–	?
Cc1cn([C@H]2C[C@H](O)[C@@H](CCC(=O)NCCCn3ccnc3)O2)c(=O)[nH]c1=O	–	–	–	–	–	–
N#CCC(=O)Nc1ccc(C(=O)OC(C(=O)Nc2cc(C(F)(F)F)ccc2Cl)c2ccccc2)cc1 (centres undefined)	?	?	–	–	?	14.6µM
Cc1ccccc1N1CCN(c2ncnc3scc(-c4cccs4)c23)CC1	?	?	–	–	–	?
C(C#CCCCCCCCCC[n+]1ccccc1)#CCCCCCCCCC[n+]1ccccc1	3.7µM!	?	–	–	?	–
O=C(Nc1nccs1)c1nc(-c2ccccc2)n(-c2ccccc2)n1	–	–	–	–	–	–
C=CCN1C(=O)NC(c2ccccc2)(C(F)(F)F)S/C1=C(\C#N)c1nnc(N2CCOCC2)n1-c1ccccc1 (centres undefined)	–	21µM	–	–	–	?
Cc1cccc(-c2ncc(CN3CCN(CCC(C)C)C(CCO)C3)cn2)c1 (centres undefined)	–	–	–	–	23µM	?
O=C(COc1ccc2c(c1)CCC2)N1CCc2ccccc21	–	26µM	–	–	?	–
S=C(NCc1ccccc1)NNc1nc2ccccc2[nH]1	–	?	-74	–	–	–
COc1ccc(CCNC(=S)c2ccccc2)cc1OC	?	–	–	–	–	–
CCCN1CCN(CCCNC(=O)CCNC(=O)Cn2ccc3ccccc3c2=O)CC1	–	–	–	–	–	–
CCCCNC(=S)N1CCC(Cc2ccccc2)CC1	?	–	–	–	–	?
O=C(/C=C/c1ccc(S(=O)(=O)N2CCOCC2)cc1)Nc1cc(F)ccc1F	–	?	–	–	–	–
CCN=C1S/C(=C/c2ccc(-c3ccc(Cl)cc3C(=O)O)o2)C(=O)N1CC	–	6.5µM	–	–	12µM	–
CCOC(=O)c1c(C)[nH]c(C(=O)COC(=O)c2cnccn2)c1C	–	?	–	–	–	–
COc1ccc(/C=N/Nc2cc(C)nc3c(C)cccc23)cc1	?	18µM	–	–	26µM	–
C=CCOc1c(Cl)cc(C(=S)N2CCCC2)cc1OCC	6.51µM	11.6µM	–	–	?	9.2µM
O=C(N[C@@H]1C/C=C\C[C@@H](CC(=O)N(CCO)Cc2ccccc2)C(=O)NCCOC1=O)OCC1c2ccccc2-c2ccccc21	–	–	–	–	–	–
O=C(CNC(=O)c1ccccc1Cl)NCC(c1cccs1)N1CCOCC1 (centres undefined)	–	–	–	–	–	–
Cc1nc(-c2cccnc2)sc1C(=O)Nc1cccc(C(F)(F)F)c1	–	–	–	–	–	16µM
CCN(CC)C(=O)c1ccc(-c2nnc(Nc3ccc(O)cc3)c3ccccc23)cc1	–	–	–	–	–	–
SMILES	KB-3-1 tox	MCF10A rereplic	KCNH2 3.1 inh	KCNH2 WT inh	SW480 rereplic	KB-V1 cytotox
CCCN(CCC)CCCNC(=O)c1cc2c(=O)oc3ccc(C)cc3c2s1	–	·	·	·	·	–
COCCCNC(=S)Nc1ccc2c(c1)OCCO2	–	–	–	-87.7	–	?
CCn1nc(C)c(CNC(=O)c2cc(COc3ccc(F)cc3Cl)on2)c1C	?	–	–	–	–	?
Cc1cc(C)c(C#N)c(SCc2ccccc2[N+](=O)[O-])n1	–	–	–	–	–	23.1µM
O=C(O)c1ccc(COc2ccc3ccccc3c2/C=C2/NC(=O)N(Cc3ccc(F)cc3)C2=O)cc1	–	18.4µM	–	–	?	–
CC1=CN2C(=N)/C(=C/c3ccc([N+](=O)[O-])o3)C(=O)N=C2S1	–	?	–	–	16µM	–
CCCCCCn1c(SCC(C)C)nc2c1c(=O)[nH]c(=O)n2C	?	–	–	–	–	10.3µM
CCOC(=O)[C@]12CCCC=C1N(Cc1ccco1)C(=O)[C@H](CC(=O)NCCCCc1ccccc1)C2	?	·	·	·	·	15µM
Cc1onc(-c2c(F)cccc2Cl)c1C(=O)OCC(=O)Nc1cccc(S(=O)(=O)N(C)C)c1	?	–	–	–	–	4.1µM
Nc1cc(OC(=O)c2cccs2)nn1S(=O)(=O)c1ccccc1	–	–	–	–	–	–
CC(C)(C)c1ccc(OCc2ccc(C(=O)N3CCOCC3)o2)cc1	–	–	–	–	?	26µM
COC(=O)Cn1ccnc1[N+](=O)[O-]	–	·	–	–	·	–
Cc1csc(CN(C)C(=O)CC2C(=O)NCCN2Cc2ccc(F)c(F)c2)n1 (centres undefined)	·	–	–	–	–	·
COc1ccc(N2CC(O)(c3ccc(F)cc3)[N+]3=C2CCCC3)cc1 (centres undefined)	–	–	–	–	–	–
Cc1cc(C)n2ncc(C(=O)NCC(C)C)c2n1	–	·	·	·	·	–
CC(C)[C@H](N)c1nnc(SCc2ccc(Cl)cc2)o1	–	–	–	–	–	16µM
O=C(c1ccccc1)N(Cc1ccc(F)cc1)Cc1nc2ccccc2c(=O)[nH]1	–	?	–	–	4.1µM	–
O=C(Nc1ccc(F)cc1)C(=O)c1c(O)[nH]c2ccc([N+](=O)[O-])cc12	–	–	-82	–	–	–
COc1ccc(CCNC(=O)C2CCCN(S(=O)(=O)N3CC(C)CC(C)C3)C2)cc1OC (centres undefined)	–	–	–	–	–	?
CCOc1ccc2cc(C#N)c(SCC(=O)N3CCC(C)CC3)nc2c1	–	?	–	–	–	2.6µM
O=C(CCc1nc2ccccc2c(=O)[nH]1)Nc1ccc(Cl)c(Cl)c1	–	–	–	–	–	20.6µM
Cc1ccccc1OCc1n(CC(=O)OC2CC(C)CCC2C(C)C)c2ccccc2[n+]1C (centres undefined)	?	1.84µM!	–	-81.5!	?	–
CCOC(=O)C1NC(=O)CC1c1ccccc1 (centres undefined)	–	–	–	–	–	–

Screening data from PubChem.
